# Source: PubChem BioAssay (NCI)
# Compounds without any hit were thinned out: in the full panel of roughly 79,000, 15% have a hit. Values without a mark were called inactive. Calls of active or inactive are those of the source. Rule as the data show it: active = growth inhibition above about 70%; inactive = the rest.
# Columns and labels:
# [1] = NCI Yeast Anticancer Drug Screen. Data for the rad52 strain (AID 147);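 also: 0% = growth of vehicle-treated control cultures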; conditions: S. cerevisiae rad52 mutant growth inhibition, hits give high values
# Method in brief: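 Compounds are applied to a genetically defined yeast strain lacking normal DNA damage repair, and inhibition of growth is expressed relative to cultures given vehicle only.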
# [2] = NCI Yeast Anticancer Drug Screen. Data for the wt1 strain (AID 149);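 also: 0% = growth of vehicle-treated wt1 cultures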; conditions: S. cerevisiae wt1 strain (SPY 50644) growth inhibition, hits give high values
# Method in brief: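 wt1 yeast, compound-treated; % growth inhibition vs vehicle control.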
# [3] = NCI Yeast Anticancer Drug Screen. Data for the rad50EPP+ strain (AID 151);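 also: 0% = growth of vehicle-treated control cultures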; conditions: S. cerevisiae rad50 mutant strain, hits give high values
# Method in brief: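 Compounds were applied to the rad50EPP+ yeast strain, which bears a defined DNA repair alteration, and growth inhibition was determined relative to vehicle-treated cultures.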
# [4] = NCI Yeast Anticancer Drug Screen. Data for the mgt1 strain (AID 153); conditions: S. cerevisiae mgt1 mutant growth inhibition, hits give high values
# Method in brief: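 Strain: mgt1 yeast, one of a set carrying defined DNA damage repair or cell cycle control alterations. Compound-treated growth compared with vehicle.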
# [5] = NCI Yeast Anticancer Drug Screen. Data for the rad50 strain (AID 155);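 also: 0% = growth of vehicle-only cultures of the same strain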; conditions: S. cerevisiae rad50 strain growth inhibition, hits give high values
# Method in brief: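 Genetically altered yeast (DNA repair pathway); compound treatment; growth inhibition vs vehicle ctrl.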
# [6] = NCI Yeast Anticancer Drug Screen. Data for the mec2-1 strain (AID 157); conditions: S. cerevisiae mec2-1 strain, hits give high values
# Method in brief: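 Strain: mec2-1 (DNA repair/cell cycle alteration). Compound exposure, then growth measured; inhibition expressed relative to vehicle.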
# [7] = NCI Yeast Anticancer Drug Screen. Data for the rad14 strain (AID 159);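 also: 0% = growth of vehicle-treated control cultures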; conditions: S. cerevisiae rad14 strain growth inhibition, hits give high values
# Method in brief: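 Test compounds were applied to a repair-deficient yeast strain. Its growth was then compared with that of cultures given vehicle alone, and inhibition was expressed relative to those controls.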
# [8] = NCI Yeast Anticancer Drug Screen. Data for the sgs1 mgt1 strain (AID 161);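 also: 0% = growth of cultures given vehicle only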; conditions: S. cerevisiae sgs1 mgt1 strain, hits give high values
# Method in brief: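 Read-out: growth inhibition vs vehicle controls. Cells: mutant yeast strain deficient in DNA damage repair.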
# [9] = NCI Yeast Anticancer Drug Screen. Data for the CLN2oe strain (AID 163);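 also: 0% = growth of vehicle-only control cultures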; conditions: S. cerevisiae CLN2oe strain, hits give high values
# Method in brief: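 Growth of a genetically modified yeast strain is measured after compound exposure and compared with cultures given vehicle alone.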
# [10] = NCI Yeast Anticancer Drug Screen. Data for the cln2 rad14 strain (AID 165);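 also: 0% = growth equal to vehicle treated cultures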; conditions: S. cerevisiae cln2 rad14 strain, hits give high values
# Method in brief: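 Compounds are applied to the cln2 rad14 yeast strain, and growth is then compared with that of vehicle-treated cultures to give inhibition.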
# [11] = NCI Yeast Anticancer Drug Screen. Data for the wt2 strain (AID 169);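 also: 0% = growth of vehicle-treated yeast cultures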; conditions: S. cerevisiae wt2 strain growth inhibition, hits give high values
# Method in brief: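 This strain belongs to a panel of yeast strains with defined genetic alterations in DNA damage repair or cell cycle control. Compounds are applied, and growth inhibition is measured against vehicle-treated cultures.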
# [12] = NCI Yeast Anticancer Drug Screen. Data for the sgs1 strain (AID 173);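 also: 0% = growth of vehicle-only control cultures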; conditions: S. cerevisiae sgs1 mutant, hits give high values
# Method in brief: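 Growth of a yeast strain bearing a defined genetic alteration is measured after compound treatment. Inhibition is expressed relative to vehicle-only controls.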
# [13] = NCI Yeast Anticancer Drug Screen. Data for the mlh1 rad18 strain (AID 175); conditions: S. cerevisiae mlh1 rad18 strain growth inhibition, hits give high values
# Method in brief: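 Read-out is yeast growth inhibition, calculated against vehicle-only controls. The compound was applied to a strain engineered with DNA damage repair alterations.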
# [14] = NCI Yeast Anticancer Drug Screen. Data for the rad18 strain (AID 177); conditions: S. cerevisiae rad18 mutant growth inhibition, hits give high values
# Method in brief: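 Growth of the mutant yeast strain after compound exposure, normalised to vehicle-only cultures.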
# [15] = NCI Yeast Anticancer Drug Screen. Data for the bub3 strain (AID 167); conditions: S. cerevisiae bub3 mutant strain, hits give high values
# Method in brief: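 Yeast carrying a defined mutation is treated with each compound, and growth is compared with that of vehicle-exposed cells to give inhibition.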
# [16] = NCI Yeast Anticancer Drug Screen. Data for the mlh1 strain (AID 171);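 also: 0% = growth of vehicle-treated control cultures of the same strain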; conditions: S. cerevisiae mlh1 strain growth inhibition, hits give high values
# Method in brief: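 Growth of the mutant yeast strain after compound exposure, expressed as inhibition relative to vehicle-only controls.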
# [17] = at 5.0 µM (retest, dose inferred, filed as 0.5)
# [18] = at 50.0 µM (retest, dose inferred, filed as 5.0)
compound,measurement,setting,value
NC(=O)NN=C(CS)CS,growth inhibition,[1]; at 1.2 µM,-1%
same,growth inhibition,[1]; at 3.7 µM,4%
same,growth inhibition,[1]; at 11.0 µM,19%
same,growth inhibition,[1]; at 33.0 µM,50%
same,growth inhibition,[1]; at 100.0 µM,88% (active)
same,growth inhibition,[2]; at 1.2 µM,-1%
same,growth inhibition,[2]; at 3.7 µM,-2%
same,growth inhibition,[2]; at 11.0 µM,-1%
same,growth inhibition,[2]; at 33.0 µM,17%
same,growth inhibition,[2]; at 100.0 µM,33%
same,growth inhibition,[3]; at 1.2 µM,-2%
same,growth inhibition,[3]; at 3.7 µM,-1%
same,growth inhibition,[3]; at 11.0 µM,-5%
same,growth inhibition,[3]; at 33.0 µM,6%
same,growth inhibition,[3]; at 100.0 µM,29%
same,growth inhibition,[4]; at 1.2 µM,-1%
same,growth inhibition,[4]; at 3.7 µM,0%
same,growth inhibition,[4]; at 11.0 µM,2%
same,growth inhibition,[4]; at 33.0 µM,12%
same,growth inhibition,[4]; at 100.0 µM,66%
same,growth inhibition,[5]; at 1.2 µM,1%
same,growth inhibition,[5]; at 3.7 µM,30%
same,growth inhibition,[5]; [17],4%
same,growth inhibition,[5]; at 11.0 µM,31%
same,growth inhibition,[5]; at 33.0 µM,44%
same,growth inhibition,[5]; [18],57%
same,growth inhibition,[5]; at 50.0 µM,63.8%
same,growth inhibition,[5]; at 100.0 µM,89% (active)
same,growth inhibition,[6]; at 1.2 µM,0%
same,growth inhibition,[6]; at 3.7 µM,0%
same,growth inhibition,[6]; [17],1%
same,growth inhibition,[6]; at 11.0 µM,6%
same,growth inhibition,[6]; at 33.0 µM,24%
same,growth inhibition,[6]; [18],28%
same,growth inhibition,[6]; at 50.0 µM,48.5%
same,growth inhibition,[6]; at 100.0 µM,60%
same,growth inhibition,[7]; at 1.2 µM,-2%
same,growth inhibition,[7]; at 3.7 µM,0%
same,growth inhibition,[7]; at 11.0 µM,6%
same,growth inhibition,[7]; at 33.0 µM,30%
same,growth inhibition,[7]; at 100.0 µM,97% (active)
same,growth inhibition,[8]; [17],2%
same,growth inhibition,[8]; [18],32%
same,growth inhibition,[8]; at 50.0 µM,75% (active)
same,growth inhibition,[9]; at 1.2 µM,-9%
same,growth inhibition,[9]; at 3.7 µM,-11%
same,growth inhibition,[9]; at 11.0 µM,-10%
same,growth inhibition,[9]; at 33.0 µM,0%
same,growth inhibition,[9]; at 100.0 µM,11%
same,growth inhibition,[10]; [17],-22%
same,growth inhibition,[10]; [18],9%
same,growth inhibition,[10]; at 50.0 µM,-11.9%
same,growth inhibition,[11]; at 1.2 µM,0%
same,growth inhibition,[11]; at 3.7 µM,8%
same,growth inhibition,[11]; at 11.0 µM,2%
same,growth inhibition,[11]; at 33.0 µM,10%
same,growth inhibition,[11]; at 100.0 µM,46%
same,growth inhibition,[12]; at 1.2 µM,0%
same,growth inhibition,[12]; at 3.7 µM,5%
same,growth inhibition,[12]; at 11.0 µM,18%
same,growth inhibition,[12]; at 33.0 µM,49%
same,growth inhibition,[12]; at 100.0 µM,89% (active)
same,growth inhibition,[13]; [17],5%
same,growth inhibition,[13]; [18],47%
same,growth inhibition,[13]; at 50.0 µM,84.8% (active)
same,growth inhibition,[14]; at 1.2 µM,-1%
same,growth inhibition,[14]; at 3.7 µM,6%
same,growth inhibition,[14]; at 11.0 µM,19%
same,growth inhibition,[14]; at 33.0 µM,61%
same,growth inhibition,[14]; at 100.0 µM,95% (active)
COc1ccc(Br)c(C(=O)Sc2nnnn2-c2cccc(Cl)c2)c1,growth inhibition,[1]; at 1.2 µM,23%
same,growth inhibition,[1]; at 3.7 µM,29%
same,growth inhibition,[1]; at 11.0 µM,24%
same,growth inhibition,[1]; at 33.0 µM,43%
same,growth inhibition,[1]; at 100.0 µM,96% (active)
same,growth inhibition,[2]; at 1.2 µM,5%
same,growth inhibition,[2]; at 3.7 µM,17%
same,growth inhibition,[2]; at 11.0 µM,22%
same,growth inhibition,[2]; at 33.0 µM,33%
same,growth inhibition,[2]; at 100.0 µM,93% (active)
same,growth inhibition,[3]; at 1.2 µM,3%
same,growth inhibition,[3]; at 3.7 µM,-19%
same,growth inhibition,[3]; at 11.0 µM,9%
same,growth inhibition,[3]; at 33.0 µM,65%
same,growth inhibition,[3]; at 100.0 µM,92% (active)
same,growth inhibition,[4]; at 1.2 µM,-10%
same,growth inhibition,[4]; at 3.7 µM,11%
same,growth inhibition,[4]; at 11.0 µM,16%
same,growth inhibition,[4]; at 33.0 µM,30%
same,growth inhibition,[4]; at 100.0 µM,95% (active)
same,growth inhibition,[5]; at 1.2 µM,2%
same,growth inhibition,[5]; at 3.7 µM,21%
same,growth inhibition,[5]; [17],42%
same,growth inhibition,[5]; at 11.0 µM,6%
same,growth inhibition,[5]; at 33.0 µM,42%
same,growth inhibition,[5]; [18],71% (active)
same,growth inhibition,[5]; at 50.0 µM,87.6% (active)
same,growth inhibition,[5]; at 100.0 µM,93% (active)
same,growth inhibition,[6]; at 1.2 µM,13%
same,growth inhibition,[6]; at 3.7 µM,-9%
same,growth inhibition,[6]; [17],40%
same,growth inhibition,[6]; at 11.0 µM,-14%
same,growth inhibition,[6]; at 33.0 µM,12%
same,growth inhibition,[6]; [18],72% (active)
same,growth inhibition,[6]; at 50.0 µM,88.9% (active)
same,growth inhibition,[6]; at 100.0 µM,94% (active)
same,growth inhibition,[7]; at 1.2 µM,-8%
same,growth inhibition,[7]; at 3.7 µM,-5%
same,growth inhibition,[7]; at 11.0 µM,-30%
same,growth inhibition,[7]; at 33.0 µM,-16%
same,growth inhibition,[7]; at 100.0 µM,89% (active)
same,growth inhibition,[8]; [17],-19%
same,growth inhibition,[8]; [18],89% (active)
same,growth inhibition,[8]; at 50.0 µM,87.8% (active)
same,growth inhibition,[10]; [17],58%
same,growth inhibition,[10]; [18],83% (active)
same,growth inhibition,[10]; at 50.0 µM,76.2% (active)
same,growth inhibition,[15]; at 1.2 µM,13%
same,growth inhibition,[15]; at 3.7 µM,11%
same,growth inhibition,[15]; [17],23%
same,growth inhibition,[15]; at 11.0 µM,-22%
same,growth inhibition,[15]; at 33.0 µM,8%
same,growth inhibition,[15]; [18],81% (active)
same,growth inhibition,[15]; at 50.0 µM,88.2% (active)
same,growth inhibition,[15]; at 100.0 µM,93% (active)
same,growth inhibition,[16]; at 1.2 µM,-14%
same,growth inhibition,[16]; at 3.7 µM,-21%
same,growth inhibition,[16]; at 11.0 µM,-25%
same,growth inhibition,[16]; at 33.0 µM,3%
same,growth inhibition,[16]; at 100.0 µM,92% (active)
